Source: PubChem
MEX-5 binding: C. elegans MEX-5 TCR-2 RNA binding activity; MEX-5/FITC-TCR2 RNA binding, fluorescence polarization; hits give low values; activity score (negative = inhibition of binding), % at 10 µM; Q9XUB2; actives 0.38% (n = 300,000);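 active means inhibition past about -25% in most replicates, and total fluorescence under double the plate's negative control median, limit read from the data; inconclusive means replicates evenly split on the limit, or fluorescence at least double controls; inactive means too little inhibition in most replicates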
EBV gp42 block: EBV gp42 inhibition | Q1HVG2 | Fluorescence polarization binding assay, mP read-out | inhibition, % (tested at 21.74 µM) | actives 0.42% (n = 220,000) | AID 1085; in the data active means inhibition above about 50%
Target sequence (Q1HVG2 whole entry, looked up): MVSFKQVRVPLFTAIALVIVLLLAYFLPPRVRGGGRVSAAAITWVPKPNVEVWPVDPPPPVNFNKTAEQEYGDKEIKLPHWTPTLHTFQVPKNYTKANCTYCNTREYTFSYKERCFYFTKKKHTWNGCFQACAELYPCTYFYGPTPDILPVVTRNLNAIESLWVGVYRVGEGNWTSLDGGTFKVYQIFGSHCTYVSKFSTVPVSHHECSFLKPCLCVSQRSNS
EBNA-1 inhibitor: blocks EBNA-1 binding to DNA | EBNA-1 DNA binding, fluorescence polarization | inhibition, % at 14.8 µM | actives 0.34% (n = 300,000); in the data active means inhibition above about 28%
ZTA counter: counter-screen for EBNA-1 inhibitors: inhibitors of Epstein-Barr virus ZTA. P03206. ZTA-DNA binding, fluorescence polarization. inhibition, % at 11 µM. actives 0.15% (n = 320,000). AID 2234; in the data active means inhibition above about 33%
Target sequence (P03206 whole entry, looked up): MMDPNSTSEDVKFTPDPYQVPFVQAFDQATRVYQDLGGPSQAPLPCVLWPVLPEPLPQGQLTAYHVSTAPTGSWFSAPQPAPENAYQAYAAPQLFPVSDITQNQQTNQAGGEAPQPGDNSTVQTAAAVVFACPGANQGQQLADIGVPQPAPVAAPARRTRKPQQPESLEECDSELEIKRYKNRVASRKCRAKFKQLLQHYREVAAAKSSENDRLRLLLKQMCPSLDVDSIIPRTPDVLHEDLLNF
A number is an active result; n = inactive; u = inconclusive; x = no result shown; + = active, no number. A selection: hits, their analogues and other compounds. The true share with any hit is near 1%.

SMILES	MEX-5 binding	EBV gp42 block	EBNA-1 inhibitor	ZTA counter
CC(=NC1CCCC1)c1c(C)[nH]n(-c2nc3ccccc3s2)c1=O	-43.1	n	n	n
COC(=O)C1=C(C)N(c2cc(C)cc(C)c2)/C(=C/c2ccco2)C1=O	n	n	n	n
CC1CCc2nn(CC(=O)NCCN3CCCCC3C)cc2C1 (stereo not given)	-35	n	n	n
Cc1ccc(S(=O)(=O)N(CC(=O)N(C(C)C)C(C)C)C(=O)N2CCN(C)CC2)cc1	n	x	n	n
CC1CCC(NC(=O)c2ccc(NC3=NC4CS(=O)(=O)CC4S3)cc2)CC1 (stereo not given)	n	x	n	n
C/C(O)=c1/ccc2cccc3nc(C)nc1c23	-41	110	n	n
Cc1cccc(NC2=Nc3ccccc3N3C2=Nc2c(c(C)nn2-c2ccccc2)C3c2ccc(O)c(O)c2)c1 (stereo not given)	u	n	n	n
COc1ccc(C(=O)Nc2nnc(-c3ccc(F)cc3)s2)c(OC)c1	n	x	x	x
CNC(=O)c1c(NC(=O)c2ccc(S(=O)(=O)N3CCCC3)cc2)sc2c1CCN(C(C)C)C2	n	x	n	n
CCCCNc1c2c3c(cccc3n(C)c1=O)C(=O)c1ccccc1-2	u	183	n	n
CCOc1ccc(CCNC(=O)CS(=O)Cc2nc(-c3ccccc3C)oc2C)cc1OCC (stereo not given)	n	x	n	n
Cc1cc(C(=O)Nc2ccccc2Cl)n(-c2ccccc2)n1	n	x	n	n
Cn1c(N)c(C(=O)COC(=O)CSc2ccc3ccccc3c2)c(=O)n(C)c1=O	n	n	n	n
Nc1c(C(=O)N/N=C/c2cccnc2)oc2nc(-c3ccccc3)cc(-c3ccco3)c12	-36.6	n	n	n
CN(N=Nc1ccc([N+](=O)[O-])cc1)c1ccccc1	-58.1	81.9	n	n
CCCN1CCN(S(=O)(=O)c2ccc3c(c2)CCC(=O)N3)CC1	x	x	x	n
Cc1ccnc(N2C(=O)c3cccc4c([N+](=O)[O-])ccc(c34)C2=O)c1	n	67	n	n
Cc1cccc(C(=O)O[C@@H]2[C@H](Cc3ccccc3)NS(=O)(=O)[C@H]3C[C@@H]4C=C[C@]23O4)c1	x	x	x	n
N#C/C(=C\c1cn(CCOc2ccccc2)c2ccccc12)C(=O)NCc1ccco1	n	n	n	n
COC(=O)c1ccc(NC(=O)Nc2ccc(OC)cc2)cc1	n	n	n	n
CCN(CC(=O)NCC(=O)Nc1ccc(Br)cc1C)Cc1ccccc1	n	x	n	n
CCOC(=O)N1CC=C2C(C#N)=C(N)C(C#N)(C#N)[C@H](c3ccc(OCC)c(OCC)c3)[C@H]2C1	n	n	n	n
COc1ccc(S(=O)(=O)Nc2cc(SCC(=O)O)c(O)c3ccccc23)cc1	-53	x	n	n
CN=c1scc(C)n1/N=C/c1ccc(O)c(O)c1O	-32	n	n	n
O=C1c2cc(F)ccc2-n2c1nc1ccccc1c2=O	-33.2	x	n	n
SMILES	MEX-5 binding	EBV gp42 block	EBNA-1 inhibitor	ZTA counter
Cc1ncc([N+](=O)[O-])n1CC(=O)Nc1cc(Cl)ccc1Cl	n	x	n	n
O=C(Cc1ccccc1)NCC(=O)N/N=C/c1ccc(C(=O)O)cc1	n	x	n	n
CCC(Oc1ccccc1)C(=O)Nc1ccccn1 (stereo not given)	-35	n	n	n
CSc1nc(N(C)CCO)c2sc3nc(-c4ccco4)c4c(c3c2n1)CCC4	n	87	n	n
Cc1ccc(/C=C2\Oc3c(ccc(O)c3CN3CCN(CCO)CC3)C2=O)cc1	-31.5	n	n	n
O=C(COc1ccc(Br)cc1Br)NC(=S)N1CCCc2ccccc21	n	n	n	42
O=C(O)c1ccc2nc(-c3ccco3)c(-c3ccco3)nc2c1	-29	n	x	x
CCN1CC=C2C(C#N)=C(N)C(C#N)(C#N)C(CCc3ccccc3)C2C1 (stereo not given)	x	81	n	n
CSc1ccc(CN2CCCC(N3CCN(c4ccccc4)CC3)C2)cc1 (stereo not given)	n	x	n	n
Cn1nc(C(=O)NNC(=O)c2ccc(Cl)cc2)ccc1=O	n	x	n	n
CC#CC(=O)N1CCC(Oc2cccc(C(=O)NCc3ccccn3)c2)CC1	n	x	n	n
C=CCn1c(=NC(=O)c2sc3ccccc3c2Cl)sc2cc(S(N)(=O)=O)ccc21	n	n	31.0	n
CC1CCc2cccc3c2N1c1cc(C#N)c(C#N)cc1O3 (stereo not given)	n	116	n	n
COc1ccc2c(-c3ccccc3)cc(SCC(N)=O)nc2c1	-32.9	n	n	n
OCCNc1c2ccccc2nc2c(F)c(F)c(F)c(F)c12	n	n	n	n
Cc1ccc(C(=O)c2no[n+]([O-])c2C(=O)c2ccc(C)cc2)cc1	n	n	n	n
Cc1c(O)c2c3c(cccc3c1O)C(=O)N(c1ccccc1)C2=O	u	83	n	n
Nc1cccc(C(=O)OCC(=O)Nc2cccc3c2C(=O)c2ccccc2C3=O)c1	n	92.5	n	n
O=C1CNC(=S)N1CCc1ccc(O)c(O)c1	-30	n	n	n
Cc1cccc2sc(NNC(=O)c3cc(=O)c4ccccc4o3)nc12	-79.1	n	n	n
Nc1c(C(=O)N/N=C/c2cccnc2)oc2nc(-c3ccco3)cc(-c3ccco3)c12	n	n	n	n
O=c1ccc2cc(S(=O)(=O)N3CCN(c4ccccc4)CC3)ccc2[nH]1	n	x	n	n
c1ccc(-c2cn3nc(-c4ccccc4)c(-c4ccccc4)nc3n2)cc1	-26.7	128.1	n	n
CC(C)(C)OC(=O)N1Cc2[nH]c3ccccc3c2C[C@@H]1C(=O)O	x	x	x	n
COc1ccc2nc3ccccc3nc2c1NC(=O)c1ccccc1Cl	-35	n	n	n
SMILES	MEX-5 binding	EBV gp42 block	EBNA-1 inhibitor	ZTA counter
O=C(Nc1ccc(N2CCN(C(=O)c3cccs3)CC2)cc1)c1ccc(Br)o1	x	x	x	n
Cc1ccc(-c2cn3nc(-c4ccccc4)c(-c4ccccc4)nc3n2)cc1	u	125.6	n	n
Fc1ccc(NCc2cccnc2)cc1F	u	115.3	n	n
N#Cc1c(-c2ccc(Cl)cc2)c2c([nH]c1=O)-c1ccccc1OC2	-28.4	n	n	n
Cc1cc(C)cc(OCC(=O)OCC(=O)N2CCc3ccccc32)c1	n	x	n	n
CCCCOc1ccc(C2C3CN(C(=O)OCC)CC=C3C(C#N)=C(N)C2(C#N)C#N)cc1OC (stereo not given)	n	n	n	n
Cc1cccc(-n2nnnc2SCC(=O)c2cc(C)n(CC3CCCO3)c2C)c1 (stereo not given)	n	n	n	n
Cc1cc(/C=C(/C#N)c2nc3ccccc3[nH]2)c(C)n1-c1cccc([N+](=O)[O-])c1	n	n	n	n
CC(CC(=O)NCCc1ccc(F)cc1)c1ccccc1 (stereo not given)	n	x	n	n
O=C(/C=C/c1cccc2ccccc12)c1ccncc1	n	n	n	n
CN(C)c1ccc2c3c(cccc13)C(=O)N(c1ccccc1)C2=O	n	102	n	n
CCN(CC)c1ccc(N=Cc2ccc([N+](=O)[O-])o2)cc1	n	n	+	+
O=c1[nH]c(/C=C/c2ccc([N+](=O)[O-])cc2)c([N+](=O)[O-])c(=O)[nH]1	n	x	x	x
CC1=NN(c2ccccc2)C(=O)C1C=Nc1ccc(N(C)C)cc1 (stereo not given)	n	n	82.3	+
